Compounds with a hit are over-represented: about 6.2% of the library has one in this group of screens.
KB-3-1 tox = qHTS assay for MDR1-selective chemotherapeutics: Primary screen using the parental adenocarcinoma cell KB-3-1; KB-3-1 viability, CellTiter-Glo ATP luminescence, 72 h; AID 1347075, 2019; Potency, µM (titrated, usually from 46.1 µM), hits mostly cytotoxic; hit rate 1.4% among 400,000; note: % is set by controls: 0 for no effect and ±100 for the full control effect; nearly all actives have a fitted effect of over 60% in size
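KB-3-1 cells, DMEM (no phenol red) + 10% FBS; compound by pin transfer, 72 h, 37 °C. Readout: CellTiter-Glo luminescence after 10 min. Data normalized, curve-fitted.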
ATXN2 expr inh = Primary qHTS for Inhibitors of ATXN expression. HEK-293 ATXN2-luciferase reporter, luminescence, 24 h. AID 1745845, 2022. Potency, µM (top dose mostly 57 µM), for inactives: at the highest dose activity change, negative = inhibition, usual class: inhibitors. hit rate 0.72% among 360,000; note: % is set by controls: 0 for no effect and ±100 for the full control effect; nearly all actives have a fitted effect of over 55% in size
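ATXN2-luciferase reporter cells (luciferase flanked by upstream and downstream ATXN2 gene portions) were treated 24 h at 37 °C with compounds at up to 57 uM. SteadyGlo luminescence gave expression; GF-AFC fluorescence gave viability.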
HT1080 IDH1KD tx = qHTS for induction of synthetic lethality in tumor cells producing 2HG: qHTS for the HT-1080-IDH1KD cell line; HT-1080 IDH1 knockdown viability, ATP luminescence, 48 h; AID 686971, 2013; hit rate 2% among 360,000; Potency, µM (doses to about 46.1 µM), inactives show at the highest dose activity, negative = toxicity, usual class: cytotoxic;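 note: 0% = DMSO wells and -100% = cell-free medium wells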
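Luminescent ATP read-out (CellTiter-Glo, 10 min at room temperature) after 48 h compound exposure at 37 °C gave viability of IDH1-knockdown HT-1080 cells. Activity was normalised to DMSO and cell-free wells, then fitted as concentration-response curves.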
KB-V1 cytotox = qHTS assay for MDR1-selective chemotherapeutics: Primary screen using the drug-selected MDR subline cells KB-V1; Potency, µM (titrated, usually from 46.1 µM), most hits filed as cytotoxic; hit rate 3.4% among 400,000; KB-V1 MDR cells viability, CellTiter-Glo, 72 h; note: % is set by controls: 0 for no effect and ±100 for the full control effect; nearly all actives have a fitted effect of over 60% in size
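KB-V1 cells (P-gp-expressing MDR subline of KB-3-1) in phenol-red-free DMEM with 10% FBS were exposed to library compounds over a concentration series for 72 h at 37 degrees C. Viability read by CellTiter-Glo luminescence; concentration-effect curves fitted after normalization.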
HT1080-NT tox = qHTS for induction of synthetic lethality in tumor cells producing 2HG: qHTS for the HT-1080-NT fibrosarcoma cell line; Potency, µM (titrated, usually from 46.1 µM), without a hit: top-dose activity, negative = less viability, hits mostly cytotoxic; hit rate 1.6% among 360,000; AID 686970, 2013; HT-1080-NT fibrosarcoma viability, CellTiter-Glo ATP luminescence, 48 h;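 note: NT is the 2HG producing partner of a matched IDH1 knockdown line; 0% = DMSO-treated cells and -100% = media-only wells without cells; nearly all actives have a fitted effect of over 55% in size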
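Toxicity toward the 2HG-producing NT line was scored as %Activity, normalised to DMSO and no-cell wells, from CellTiter-Glo luminescence after 48 hours' treatment.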
S2 tox = Viability Counterscreen for Primary qHTS for Inhibitors of ATXN expression; S2 cells (HEK-293 line with an ATXN2-luciferase reporter) viability, CellTiter-Fluor protease fluorescence, 24 h; Potency, µM (top dose mostly 56.7 µM), most hits filed as cytotoxic; hit rate 0.49% among 400,000; note: nearly all actives have a fitted effect of over 40% in size
* hit, by the source's call; i = inactive; ? = inconclusive; · = not tested or not shown; ! = a repeat was not active; [ ] = another dose, or the depositor's remark. Calls come from the whole dose curve; as a rule, active = well fitted curve in the direction sought with a large enough effect; inconclusive = small, poorly fitted or top-dose-only effect, or another doubt; inactive = no such curve, though single readings can be large; an effect the other way counts as inactive or inconclusive. Potency is the fitted concentration of half-maximal effect.

SMILES | KB-3-1 tox | ATXN2 expr inh | HT1080 IDH1KD tx | KB-V1 cytotox | HT1080-NT tox | S2 tox
Cc1ccc(S(=O)(=O)Nc2ccccc2N2CCOCC2)cc1 | 13µM* | -18.7% | 18.4µM* | ? | 20.6µM* | i
COc1ccc(-c2cnc3c(NC=O)cc(-c4ccccc4OC)cn23)cc1OC | 0.184µM* | 17.8µM* | 0.184µM* | 1.16µM* | 0.0461µM* | i
CC(C)C[C@H](NC(=O)c1[nH]cnc1C(=O)Nc1ccc(CNC(=O)OC(C)(C)C)cc1)C(=O)OC(C)(C)C | i | 0.0% | 18.4µM* | ? | ? | ·
CC(=O)N=c1sccn1CC(O)c1ccccc1 (centres undefined) | i | 4.7% | 12.1% | i | 10.3% | i
CCOC(=O)c1ccccc1NC(=O)N1CCCN(S(=O)(=O)c2ccc3c(ccn3CC)c2)CC1 | ? | -4.0% | · | 14.6µM* | · | ?
O=C1CCN(Cc2ccccc2)CCN1[C@H](CSc1ccccc1)Cc1ccccc1 | ? | -7.0% | -12.7% | 14.6µM*! | -6.9% | i
CCOc1ccc(NC(=O)CN(Cc2ccccc2)S(=O)(=O)c2ccc3nc(C)sc3c2)cc1 | i | -9.8% | · | i | · | i
O=C(CCc1ccccc1)N1CCCN(C(=O)CCc2ccccc2)CC1 | i | 0.1% | 8.6% | 20.6µM* | 13.5% | i
O=C(NCCCN1CCN(c2ccc(F)cc2)CC1)Nc1ccccc1Cl | i | -18.7% | · | i | · | i
FC(F)(F)c1cnc(N2CCN(C(=S)NCc3ccccc3)CC2)c(Cl)c1 | ? | ? | ? | i | -33.1% | i
COc1ccccc1CCc1nnc(CCC(=O)N(C)Cc2cccc3cnccc23)o1 | i | 0.0% | 1.5% | i | -2.3% | i
O=C(N/N=C/c1cccs1)c1cc(-c2ccncc2)nc2ccccc12 | ? | -22.7% | -54.3% | 1.84µM* | -57.8% | i
CSc1ccc(Cn2c(C)c(C(=O)NCc3ccc(F)cc3)sc2=O)cc1 | ? | -33.9% | -20.3% | ? | -16.0% | i
Cc1ccc(/C=N/NC(=O)c2ccncc2)s1 | i | 9.3% | 3.1% | i | 1.6% | i
Cc1ccsc1CN(C)c1ncnc2ccc(-c3ccc4c(c3)OCO4)cc12 | ? | · | · | i | · | ·
CCN(CC)CCOC(=O)c1ccc(N)cc1Cl | · | · | · | · | · | i
Cc1ccccc1OCc1nnc(SCC(=O)Nc2ccc3c(c2)oc2ccccc23)n1C | i | -22.4% | 6.9% | i | 9.6% | i
Fc1ccc(Nc2c(-c3c[nH]c4ccccc34)nc3ccccn23)cc1 | i | 12.7% | · | i | · | i
CCOC(=O)c1cc(S(=O)(=O)NCc2ccc(OC)cc2)[nH]n1 | i | 10.7% | · | i | · | i
COc1ccc(Cn2cccc(NC(=O)Nc3ccc(F)cc3)c2=O)cc1 | i | -30.7% | -15.0% | i | -11.8% | i
CCN(CC)C1CCN(C(=O)c2cnn(-c3nccc(-c4ccco4)n3)c2C(C)C)C1 (centres undefined) | · | · | · | · | · | i
COCCn1c(-c2ccc(SC)cc2)nc2c1c(=O)[nH]c(=O)n2CC(C)C | i | 5.9% | -12.3% | ? | 1.0% | i
Cc1ccc(O)c(Nc2c3ccccc3nc3ccccc23)c1 | i | -37.4% | 16.4µM* | i | 23.1µM* | ·
COc1cccc(CN2CCN(C(=O)c3cc(-c4cccnc4)nc4ccc(C)cc34)CC2)c1 | i | -19.5% | -11.8% | 23.1µM* | -18.4% | i
O=C(Nc1ccccc1)N(Cc1cccs1)c1ccc(F)cc1 | i | · | · | i | · | ·
SMILES | KB-3-1 tox | ATXN2 expr inh | HT1080 IDH1KD tx | KB-V1 cytotox | HT1080-NT tox | S2 tox
Cc1ccc(NC(=O)CCN2C(=O)c3cccc4cccc(c34)C2=O)cc1 | i | -9.9% | -1.6% | i | 14.2% | i
COCCn1c(=O)[nH]c(=O)c2c1nc(-c1ccc(-c3ccc(Cl)cc3[N+](=O)[O-])o1)n2Cc1ccccc1 | ? | 7.2% | ? | 23.1µM* | ? | i
CC1CN(S(=O)(=O)c2ccc(C(=O)NCCCn3ccnc3)cc2)CC(C)O1 (centres undefined) | i | -31.4% | 1.84µM* | i | 2.06µM* | i
COC(=O)c1sccc1S(=O)(=O)N(CC(=O)NCc1ccc(C)cc1)c1ccc(C)c(C)c1 | i | 13.2% | · | i | · | i
COc1cccc(-c2nc3c(c(SCC(=O)N4CCOCC4)n2)Cc2c(CO)cnc(C)c2O3)c1 | i | -29.5% | -20.6% | i | -13.0% | ?
CCOC(=O)CCS(=O)(=O)c1nc(-c2ccccc2)cc(C(F)(F)F)n1 | ? | ? | 5.17µM* | i | ? | ·
COc1ccc(C(NC(=O)CC(C)C)c2c(O)ccc3ccccc23)cc1 (centres undefined) | ? | · | ? | i | ? | i
CCOC(=O)c1c(C)oc2nc(C)nc(NCc3cccc(Cl)c3)c12 | i | 0.7% | · | i | · | i
O=C(/C=C/c1ccc2c(c1)OCO2)c1cccnc1 | ? | -4.6% | -18.8% | i | -13.8% | i
O=C(/C=C/c1ccco1)NC(=S)Nc1ccc(O)c(-c2nc3ccccc3s2)c1 | 5.8µM* | ? | ? | ? | ? | ?
Cc1ccc(-n2nnnc2SCc2nc3sc(C)c(C)c3c(=O)[nH]2)cc1 | i | -7.4% | -0.1% | 18.4µM* | 9.8% | i
COc1cc2c(cc1NC(=O)COC(=O)[C@@H](NC(=O)c1ccccc1)C(C)C)oc1ccccc12 | i | 19.0% | -3.5% | 9.2µM* | -13.7% | i
CC(CS(=O)(=O)c1ccc2c(c1)NC(=O)CS2)C(=O)NCc1ccccc1Cl (centres undefined) | i | 4.2% | -5.5% | i | 5.2% | i
